Assay results taken from PubChem BioAssay.
The source made the active and inactive calls.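 Rule for the calls, unless noted: active = NADPH fluorescence slope more negative than the mean of all samples by about 3 SD, 99.7% confidence; inactive = the rest.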

How the values were obtained:
[1] = inhibitors of TNFa-induced NFkB p65 translocation, primary screen, imaging, HUVEC, MLSMR starter and 10KST1 sets (AID 438;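 active = inhibition above 20% together with a positive visual image hit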;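 note: compound added about 3h40 before a 20 min TNFalpha stimulation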;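 for inhibition: signal is the nuclear over cytoplasmic p65 intensity ratio per well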); conditions: HUVEC TNFa-induced p65 nuclear translocation; cell count: measured here: nuclei count (cytotoxicity indicator), at 2.08 µM; inhibition: at 2 µM, stronger effect = higher value, 0% TNFa-plus-vehicle, 100% no-TNFa wells
[2] = inhibitors of mutant huntingtin aggregation, primary screen, imaging, exon1htt(103Q)mCFP cells, high-content imaging (AID 483;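 active = visual image review flags a hit and inhibition of aggregation exceeds 20%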;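 note: compound exposure lasted 3 days before fixation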;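 for nuclei count: percent of the per-plate median nuclei count of sample wells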); conditions: exon1htt(103Q)mCFP cell line, aggregate imaging, at 2 µM; inhibition of aggregation: stronger effect = higher value; nuclei count: measured here: cell count, toxicity
[3] = inhibitors of E-selectin induction by TNFa, primary screen, imaging, HUVEC, immunofluorescence, MLSMR starter and 10KST1 sets (AID 487;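 active = visually confirmed hit in the image check and inhibition above 20%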;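 for inhibition: signal is fraction of cell area covered by stained E-selectin grains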;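 for nuclei count: 100% = median nuclei count of all wells on the same plate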); conditions: HUVEC TNFalpha-induced E-selectin immunofluorescence imaging, at 2 µM; inhibition: stronger effect = higher value; nuclei count: measured here: cell number, toxicity
[4] = biological target: Voltage-gated potassium channel subunit beta-2 (Rattus norvegicus) (UniProt P62483); test: KvBeta enzyme negative modulators, primary screen, biochemical, NADPH fluorescence (AID 622;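 active = fluorescence slope higher than the sample average by over 3 SD, cut at about -0.22 in these data, passing the limit was not always enough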;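 note: slope of raw intensity against log time taken from 70 to 1610 s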); conditions: recombinant KvBeta, 4-cyanobenzaldehyde reduction, at 10 µM, stronger effect = higher value
[5] = biological target: Voltage-gated potassium channel subunit beta-2 (Rattus norvegicus) (UniProt P62483); test: KvBeta positive modulators, primary screen, biochemical, NADPH fluorescence (AID 623); conditions: Recombinant KvBeta, NADPH fluorescence decrease slope, 10 min; at 10 µM; stronger effect = lower value;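 note: fluorescence intensity change per second fitted from 20 to 320 s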
[6] = biological target: Alpha-2C adrenergic receptor (Homo sapiens) (UniProt P18825); test: modulators of alpha2C/GIRK thallium flux, primary screen, cell-based, HEK293 alpha2C/GIRK1/2 (AID 624;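 active = fluorescence slope after compound addition differing from the mean of all screened samples at 99.7% confidence, in either direction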;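 note: slope of fluorescence ratio to pre-addition baseline per second over 15 to 24 s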); conditions: thallium flux BTC fluorescence, at 10 µM, actives lie on both sides
[7] = inhibitors of Sendai virus-induced IRF3 signaling, primary screen, TLR/RLR signaling modifier project, cell-based, Sendai virus stimulus, luciferase, 10K MLSCN set (AID 602276;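 active = inhibition at or above 50% at 10 µM; inactive = inhibition below 50%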;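 note: firefly luciferase from ISG56 promoter only with Renilla not read in this screen; 0% = Sendai virus plus DMSO and 100% = medium plus DMSO without virus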); conditions: HEK293 RL24 IRF3 luciferase reporter, at 10 µM, stronger effect = higher value
[8] = inhibitors of poly I:C-induced TLR3 signaling, primary screen, cell-based, poly I:C stimulus, luciferase, 10K MLSCN set (AID 602277;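 active = inhibition of the reporter signal at or above 50%; inactive = inhibition below 50%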); conditions: HEK293-TLR3 RL24 IRF3 luciferase reporter, at 10 µM, stronger effect = higher value

Sequence of Alpha-2C adrenergic receptor (Homo sapiens) (P18825 whole entry, looked up): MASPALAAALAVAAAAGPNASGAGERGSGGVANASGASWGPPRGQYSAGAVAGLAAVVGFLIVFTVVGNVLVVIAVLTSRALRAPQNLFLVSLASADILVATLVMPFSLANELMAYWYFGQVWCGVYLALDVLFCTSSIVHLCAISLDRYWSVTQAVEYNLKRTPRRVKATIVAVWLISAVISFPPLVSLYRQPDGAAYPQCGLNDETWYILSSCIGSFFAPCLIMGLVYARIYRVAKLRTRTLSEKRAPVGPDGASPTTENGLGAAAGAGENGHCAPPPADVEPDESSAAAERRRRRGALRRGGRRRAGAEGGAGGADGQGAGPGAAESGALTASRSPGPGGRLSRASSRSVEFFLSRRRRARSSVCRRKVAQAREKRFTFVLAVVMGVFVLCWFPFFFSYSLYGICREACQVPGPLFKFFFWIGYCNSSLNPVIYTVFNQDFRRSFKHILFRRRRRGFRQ
Sequence of Voltage-gated potassium channel subunit beta-2 (Rattus norvegicus) (P62483 whole entry, looked up): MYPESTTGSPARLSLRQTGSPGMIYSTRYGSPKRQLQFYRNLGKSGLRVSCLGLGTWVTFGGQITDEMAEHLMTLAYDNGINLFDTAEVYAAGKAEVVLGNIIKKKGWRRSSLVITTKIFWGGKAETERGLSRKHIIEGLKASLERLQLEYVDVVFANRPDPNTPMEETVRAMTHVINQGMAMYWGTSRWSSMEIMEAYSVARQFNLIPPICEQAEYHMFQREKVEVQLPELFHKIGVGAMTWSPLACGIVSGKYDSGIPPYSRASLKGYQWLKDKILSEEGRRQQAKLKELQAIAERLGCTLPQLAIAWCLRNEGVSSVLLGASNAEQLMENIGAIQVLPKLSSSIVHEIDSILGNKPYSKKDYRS

| SMILES | cell count [1] | inhibition [1] | inhibition of aggregation [2] | nuclei count [2] [%] | inhibition [3] | nuclei count [3] [%] | fluorescence slope [4] | NADPH fluorescence slope [5] | slope [6] | inhibition [7] | inhibition [8] |
| --- | --- | --- | --- | --- | --- | --- | --- | --- | --- | --- | --- |
| CCc1c(C)c2c(C)nn(-c3ccccc3)c2[nH]c1=O | 292 | -0.8% (inactive) | 21.9% (inactive) | 94.5 | -49.1% (inactive) | 123 | -0.409 (inactive) | -0.000123 (inactive) | 0.00678 (inactive) | 6.95% (inactive) | -0.265% (inactive) |
| Cc1cc(C(=O)NCCN2CCCCC2C)n(-c2ccccc2)n1 (stereo not drawn) | 879 | 0.6% (inactive) | 11.3% (inactive) | 96 | -39.7% (inactive) | 113 | -0.552 (inactive) | -4.7e-05 (inactive) | 0.0056 (inactive) | 1.98% (inactive) | 23.7% (inactive) |
| CC(=O)NC(CCS(C)(=O)=O)C(=O)Nc1cccc(C)c1C (stereo not drawn) | 576 | 4.3% (inactive) | 0.4% (inactive) | 110 | -6.3% (inactive) | 117 | -0.542 (inactive) | -7e-05 (inactive) | 0.00627 (inactive) | 17.7% (inactive) | 38.7% (inactive) |
| CCCC(=O)Nc1ccccc1-c1nnn(CC(=O)Nc2ccc(OCC)cc2)n1 | 369 | 3% (inactive) | -6.8% (inactive) | 97.4 | -7.5% (inactive) | 94.3 | -0.444 (inactive) | -0.000123 (inactive) | 0.00619 (inactive) | 12.2% (inactive) | 9.95% (inactive) |
| O=C(c1cnn2c(C(F)(F)F)cc(-c3ccco3)nc12)N1CCc2ccccc2C1 | 516 | 2% (inactive) | 22.2% (inactive) | 92.9 | -11.7% (inactive) | 67 | -0.327 (inactive) | 1.7e-05 (inactive) | 0.00417 (inactive) | -19% (inactive) | -13.6% (inactive) |
| COc1ccc(-c2nnc(SCC(=O)c3cc(C)n(Cc4cccs4)c3C)o2)cc1 | 497 | -13.7% (inactive) | -13.1% (inactive) | 97.7 | -129% (inactive) | 161 | -0.559 (inactive) | 5.5e-05 (inactive) | 0.00615 (inactive) | -5.7% (inactive) | -11.8% (inactive) |
| CCN(CC)C(=O)COC(=O)c1ccc(O)cc1 | 440 | 7.7% (inactive) | 9.9% (inactive) | 83.5 | -5.4% (inactive) | 99.1 | -0.512 (inactive) | 2.3e-05 (inactive) | 0.00516 (inactive) | -1.76% (inactive) | -1.25% (inactive) |
| CCn1nc(C(=O)OCC(=O)N2CCc3ccccc32)c2ccccc2c1=O | 301 | -8.8% (inactive) | 4.1% (inactive) | 68.3 | 25.7% (inactive) | 96.8 | -0.297 (inactive) | 2.7e-05 (inactive) | 0.00506 (inactive) | -3.24% (inactive) | 13.2% (inactive) |
| CCN1C(=O)C(C(=O)Nc2ccc(OC)cc2)C2CC1(C)Oc1ccccc12 (stereo not drawn) | 489 | 4.3% (inactive) | -2% (inactive) | 104 | -4.8% (inactive) | 102 | -0.305 (inactive) | -5.8e-05 (inactive) | 0.0052 (inactive) | -34.3% (inactive) | -51.5% (inactive) |
| O=C1C2C3C=CC(C3)C2C(=O)N1c1cccc(N2C(=O)C3C4C=CC(C4)C3C2=O)n1 (stereo not drawn) | 227 | 8.4% (inactive) | -5.5% (inactive) | 109 | -160% (inactive) | 137 | -0.549 (inactive) | -1.2e-05 (inactive) | 0.00682 (inactive) | 3.37% (inactive) | 21.6% (inactive) |
| COc1ccc(N2CCN(C(=O)Cc3ccc(-n4c(=O)[nH]c5ccccc5c4=O)cc3)CC2)cc1 | 660 | -5.8% (inactive) | -41.3% (inactive) | 96.7 | -103% (inactive) | 103 | -0.483 (inactive) | 1.9e-05 (inactive) | 0.00662 (inactive) | 7.13% (inactive) | -1.38% (inactive) |
| Cc1nn(C)c(C)c1NC(=O)CCSc1nc(-c2ccco2)cc(C(F)(F)F)n1 | 491 | -2.2% (inactive) | 10.3% (inactive) | 108 | 23.6% (inactive) | 100 | -0.432 (inactive) | -6.1e-05 (inactive) | 0.00599 (inactive) | 4.67% (inactive) | -10.1% (inactive) |
| CC1(C)C(c2ccccc2)=NC(c2ccccc2)N1O (stereo not drawn) | 422 | -2.8% (inactive) | 1.2% (inactive) | 107 | -22.6% (inactive) | 113 | -0.428 (inactive) | -3e-05 (inactive) | 0.0012 (inactive) | 5.11% (inactive) | 35.3% (inactive) |
| O=C1N(c2ccccc2)C2CS(=O)(=O)CC2N1c1ccc(Br)cc1 (stereo not drawn) | 566 | -12.3% (inactive) | 4% (inactive) | 88.5 | -32.1% (inactive) | 127 | -0.432 (inactive) | -1.5e-05 (inactive) | 0.00616 (inactive) | 6.69% (inactive) | 17.5% (inactive) |
| CC(=O)Nc1ccc(NS(=O)(=O)C(F)(F)F)cc1 | 417 | 2% (inactive) | 8% (inactive) | 104 | -96% (inactive) | 127 | -0.353 (inactive) | -0.000109 (inactive) | 0.00651 (inactive) | 3.92% (inactive) | 21.1% (inactive) |
| COC(=O)c1ccc(Cl)c(NC(C)=O)c1 | 367 | 1.8% (inactive) | -20.6% (inactive) | 110 | -48.4% (inactive) | 78.5 | -0.433 (inactive) | -4.1e-05 (inactive) | 0.00415 (inactive) | 4.64% (inactive) | 34.3% (inactive) |
| CC1CCCCN1S(=O)(=O)c1ccc(NC(=O)c2cccs2)cc1 (stereo not drawn) | 678 | -14.6% (inactive) | 25.4% (inactive) | 86.3 | -25.1% (inactive) | 104 | -0.431 (inactive) | 9.2e-06 (inactive) | 0.00361 (inactive) | -0.562% (inactive) | 5.71% (inactive) |
| OCCNc1nc2ccc(Cl)cc2[nH]1 | 433 | 2.6% (inactive) | 19.6% (inactive) | 106 | -19% (inactive) | 110 | -0.365 (inactive) | 1.9e-05 (inactive) | 0.00613 (inactive) | -12.8% (inactive) | -7.02% (inactive) |
| O=C1c2ccccc2NC2CCCCCN12 (stereo not drawn) | 445 | -2.1% (inactive) | -11% (inactive) | 108 | 13.9% (inactive) | 110 | -0.417 (inactive) | 2.2e-05 (inactive) | 0.0068 (inactive) | -2.99% (inactive) | 4.91% (inactive) |
| Cc1cc(NS(=O)(=O)c2ccc(Nc3nc(-c4sc(N)nc4C)cs3)cc2)no1 | 333 | 5.5% (inactive) | -10.4% (inactive) | 117 | -11.3% (inactive) | 103 | -0.412 (inactive) | -7.5e-05 (inactive) | 0.00495 (inactive) | 6.21% (inactive) | 25.1% (inactive) |
| CCOc1ccc(N(CC(=O)Nc2cccc(OC)c2)S(=O)(=O)c2c(C)noc2C)cc1 | 490 | -7.9% (inactive) | 18.7% (inactive) | 67 | -27% (inactive) | 109 | -0.518 (inactive) | -2.7e-05 (inactive) | 0.00799 (inactive) | 24.2% (inactive) | 22.1% (inactive) |
| COc1ccccc1N1CCN(C(=O)C2CCCO2)CC1 (stereo not drawn) | 405 | 2.5% (inactive) | -0.1% (inactive) | 124 | -14.4% (inactive) | 102 | -0.442 (inactive) | -8.7e-05 (inactive) | 0.0058 (inactive) | 11.6% (inactive) | 24.6% (inactive) |
| Cn1c(SCc2nc3ccccc3c(=O)[nH]2)nnc1-c1ccco1 | 748 | 0% (inactive) | 11.8% (inactive) | 104 | -141% (inactive) | 131 | -0.496 (inactive) | -6.5e-06 (inactive) | 0.00622 (inactive) | -0.0213% (inactive) | 25.9% (inactive) |
| COCCN(Cc1cc2cccc(C)c2[nH]c1=O)C(=O)c1ccccc1 | 298 | -22.3% (inactive) | 3.6% (inactive) | 91.8 | -23.9% (inactive) | 124 | -0.372 (inactive) | -5.9e-05 (inactive) | 0.00564 (inactive) | 7.15% (inactive) | 16.3% (inactive) |
| COc1cccc(N2CCN(Cc3cccnc3)CC2)c1 | 621 | -1% (inactive) | -21.4% (inactive) | 96.6 | 15.6% (inactive) | 87.2 | -0.364 (inactive) | -6e-05 (inactive) | 0.00629 (inactive) | 6.56% (inactive) | 11.4% (inactive) |
| O=C(NCC1CCCO1)C1CCC(CNS(=O)(=O)c2ccccc2)CC1 (stereo not drawn) | 341 | 8.1% (inactive) | -6% (inactive) | 110 | -24.2% (inactive) | 115 | -0.499 (inactive) | -4e-05 (inactive) | 0.00661 (inactive) | 7.1% (inactive) | 10.8% (inactive) |
| CCN1CCN(C(c2cccs2)C(C)NC(=O)c2ccccc2)CC1 (stereo not drawn) | 528 | -0.3% (inactive) | -7.7% (inactive) | 102 | -20.1% (inactive) | 128 | -0.59 (inactive) | -3.6e-05 (inactive) | 0.00664 (inactive) | 8.51% (inactive) | 39.8% (inactive) |
| Cc1nc2ncnn2c(Nc2ccc3c(c2)OCCO3)c1C | 233 | -9.3% (inactive) | 1.4% (inactive) | 87.4 | -57.1% (inactive) | 97.7 | -0.614 (inactive) | -4.3e-05 (inactive) | 0.00442 (inactive) | 9.15% (inactive) | -0.101% (inactive) |
